# For some of these results: Entries with a potency or affinity are not part of this list.
# Tests used:
# Set-up in all cases: scale not given: direction of the effect not stated beside the values
# [1] = target: Protein translocase subunit SecA (Escherichia coli (strain K12)) (UniProt P10408); assay: Assay to Identify E. coli SecA ATPase Inhibitors; assay type: functional; conditions: 30 µM
# [2] = target: T1, Ubiquitin-activating enzyme e1, putative (Leishmania donovani (strain BPK282A1)) (UniProt E9BSI1); assay: Leishmania donovani Ubiquitin Activating Enzyme (LdE1); assay type: functional; conditions: 30 µM
# T1 sequence (whole entry): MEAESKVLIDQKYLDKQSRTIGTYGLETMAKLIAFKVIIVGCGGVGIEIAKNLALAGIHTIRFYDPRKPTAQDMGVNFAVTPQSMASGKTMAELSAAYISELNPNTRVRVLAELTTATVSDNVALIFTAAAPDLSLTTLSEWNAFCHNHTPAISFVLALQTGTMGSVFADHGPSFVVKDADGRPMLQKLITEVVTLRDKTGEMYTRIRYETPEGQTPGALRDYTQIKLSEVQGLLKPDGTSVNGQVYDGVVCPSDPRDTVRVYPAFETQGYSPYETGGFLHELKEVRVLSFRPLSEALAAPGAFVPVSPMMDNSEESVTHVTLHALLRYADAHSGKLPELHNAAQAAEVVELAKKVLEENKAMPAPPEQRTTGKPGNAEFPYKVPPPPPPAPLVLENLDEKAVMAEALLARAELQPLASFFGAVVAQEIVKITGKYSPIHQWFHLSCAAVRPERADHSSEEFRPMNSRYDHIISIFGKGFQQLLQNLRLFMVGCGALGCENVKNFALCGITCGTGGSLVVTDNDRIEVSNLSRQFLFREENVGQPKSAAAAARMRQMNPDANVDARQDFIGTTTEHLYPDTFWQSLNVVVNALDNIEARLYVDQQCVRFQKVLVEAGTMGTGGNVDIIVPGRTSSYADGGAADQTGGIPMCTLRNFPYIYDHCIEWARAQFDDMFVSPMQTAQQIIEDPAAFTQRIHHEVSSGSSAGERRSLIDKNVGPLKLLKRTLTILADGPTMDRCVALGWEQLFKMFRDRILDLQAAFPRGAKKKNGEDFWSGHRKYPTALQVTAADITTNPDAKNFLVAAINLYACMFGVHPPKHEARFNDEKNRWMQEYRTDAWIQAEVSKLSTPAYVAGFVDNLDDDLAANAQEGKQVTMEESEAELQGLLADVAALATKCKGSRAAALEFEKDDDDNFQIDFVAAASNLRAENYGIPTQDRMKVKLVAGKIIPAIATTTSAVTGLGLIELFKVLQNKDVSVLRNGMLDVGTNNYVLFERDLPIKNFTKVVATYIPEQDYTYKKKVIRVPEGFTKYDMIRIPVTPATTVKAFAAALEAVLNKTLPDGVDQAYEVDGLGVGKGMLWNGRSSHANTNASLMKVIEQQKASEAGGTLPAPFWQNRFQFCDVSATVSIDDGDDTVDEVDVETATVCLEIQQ
# [3] = target: AMP-activated protein kinase, AMPK (Homo sapiens) (UniProt P54646+O43741+P54619+Q9UGJ0+Q9Y478+Q13131+Q9UGI9); assay: AMP-dependent Kinase enzyme assay. An in vitro enzyme assay that detects ADP turnover that is directly proportional to AMPK activity. This uses naive AMPK that is activated during the assay with MK-8722; assay type: functional; conditions: 30 µM
# [4] = target: Sialic acid-binding Ig-like lectin 9 (Homo sapiens) (UniProt Q9Y336); assay: Hs-Siglec9 ALPHAscreen SOP 20170721; conditions: 10 µM
# Trypanosoma cruzi = assay: Trypanosoma cruzi phosphomannomutase and mannose-1-phosphate guanylyltransferase assay; assay type: functional; conditions: 10 µM
# [5] = target: T2, Arginase-2, mitochondrial (Homo sapiens) (UniProt P78540); assay: in vitro enzyme assay to detect the production of urea directly proportional to the activity of Arginase II; assay type: functional; conditions: 33.3 µM; further: in the data most compounds retested in dose-response had high values
# T2 sequence (whole entry): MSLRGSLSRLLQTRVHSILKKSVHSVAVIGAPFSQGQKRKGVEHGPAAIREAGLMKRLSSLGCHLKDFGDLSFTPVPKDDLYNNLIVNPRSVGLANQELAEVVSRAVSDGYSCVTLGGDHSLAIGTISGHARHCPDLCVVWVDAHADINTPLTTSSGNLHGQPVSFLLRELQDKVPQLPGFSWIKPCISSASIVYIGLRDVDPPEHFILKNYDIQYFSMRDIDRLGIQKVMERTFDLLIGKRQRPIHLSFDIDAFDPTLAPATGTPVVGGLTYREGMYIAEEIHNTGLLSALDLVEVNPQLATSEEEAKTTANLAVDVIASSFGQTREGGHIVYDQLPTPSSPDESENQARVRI
# [6] = target: T3, Proteasome subunit beta (Trypanosoma cruzi) (UniProt O96673); assay: Trypanosoma cruzi proteasome chymotrypsin-like activity (TcProtChymo) assay.; further: in the data most compounds retested in dose-response had high values; assay type: functional; conditions: 9.37 µM
# T3 sequence (whole entry): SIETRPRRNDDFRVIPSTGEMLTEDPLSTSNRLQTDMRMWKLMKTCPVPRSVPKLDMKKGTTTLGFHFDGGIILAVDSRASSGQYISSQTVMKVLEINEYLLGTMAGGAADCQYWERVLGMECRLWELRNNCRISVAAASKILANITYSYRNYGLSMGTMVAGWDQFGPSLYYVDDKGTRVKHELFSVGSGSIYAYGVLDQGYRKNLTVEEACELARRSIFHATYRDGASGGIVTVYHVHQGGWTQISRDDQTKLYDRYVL
# Homo sapiens = organism: Homo sapiens; assay: To identify inhibition of the IFN signalling (Jak-Stat) pathway via expression of an eGFP reporter gene under the control of an IFN-stimulated response element (ISRE) containing MxA promoter.; assay type: functional; conditions: 30 µM
# [7] = target: T4, Tyrosyl-tRNA synthetase, putative (Trypanosoma cruzi (strain CL Brener)) (UniProt Q4DSP6); assay: Trypanosoma cruzi tyrosyl tRNA synthetase (TcYRS) _High Tyrosine SOP; assay type: functional; conditions: 30 µM; further: in the data most compounds retested in dose-response had high values
# T4 sequence (whole entry): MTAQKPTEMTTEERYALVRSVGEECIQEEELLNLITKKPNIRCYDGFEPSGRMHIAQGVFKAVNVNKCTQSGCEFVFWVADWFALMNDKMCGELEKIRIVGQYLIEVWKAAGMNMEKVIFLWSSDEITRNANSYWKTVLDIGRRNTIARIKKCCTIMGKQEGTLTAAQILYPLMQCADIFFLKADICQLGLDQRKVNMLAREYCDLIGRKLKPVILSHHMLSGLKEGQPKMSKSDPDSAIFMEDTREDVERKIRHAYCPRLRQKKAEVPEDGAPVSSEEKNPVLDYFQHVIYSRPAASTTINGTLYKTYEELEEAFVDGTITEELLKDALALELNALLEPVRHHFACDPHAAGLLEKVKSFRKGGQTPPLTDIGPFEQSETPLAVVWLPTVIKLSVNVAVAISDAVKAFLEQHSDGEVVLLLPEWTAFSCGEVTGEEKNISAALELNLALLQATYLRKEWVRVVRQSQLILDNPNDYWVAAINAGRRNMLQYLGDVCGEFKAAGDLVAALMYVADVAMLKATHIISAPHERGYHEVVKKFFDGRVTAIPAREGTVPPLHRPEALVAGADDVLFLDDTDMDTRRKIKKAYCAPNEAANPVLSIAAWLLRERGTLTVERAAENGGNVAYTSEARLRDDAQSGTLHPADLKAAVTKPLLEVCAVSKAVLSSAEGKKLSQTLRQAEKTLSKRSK
# [8] = target: T4, Tyrosyl-tRNA synthetase, putative (Trypanosoma cruzi (strain CL Brener)); assay: Trypanosoma cruzi tyrosyl tRNA synthetase (TcYRS) SOP; assay type: functional; conditions: 30 µM
# [9] = target: Chromo domain-containing protein 1 (Saccharomyces cerevisiae (strain ATCC 204508 / S288c) (Baker's yeast)) (UniProt P32657); assay: ScCHD-1 Enzyme Inhibition Assay; assay type: functional; conditions: 30 µM; further: in the data most compounds retested in dose-response had high values
# Sequence of Chromo domain-containing protein 1 (Saccharomyces cerevisiae (strain ATCC 204508 / S288c) (Baker's yeast)) (P32657 whole entry, the tested form may be a part): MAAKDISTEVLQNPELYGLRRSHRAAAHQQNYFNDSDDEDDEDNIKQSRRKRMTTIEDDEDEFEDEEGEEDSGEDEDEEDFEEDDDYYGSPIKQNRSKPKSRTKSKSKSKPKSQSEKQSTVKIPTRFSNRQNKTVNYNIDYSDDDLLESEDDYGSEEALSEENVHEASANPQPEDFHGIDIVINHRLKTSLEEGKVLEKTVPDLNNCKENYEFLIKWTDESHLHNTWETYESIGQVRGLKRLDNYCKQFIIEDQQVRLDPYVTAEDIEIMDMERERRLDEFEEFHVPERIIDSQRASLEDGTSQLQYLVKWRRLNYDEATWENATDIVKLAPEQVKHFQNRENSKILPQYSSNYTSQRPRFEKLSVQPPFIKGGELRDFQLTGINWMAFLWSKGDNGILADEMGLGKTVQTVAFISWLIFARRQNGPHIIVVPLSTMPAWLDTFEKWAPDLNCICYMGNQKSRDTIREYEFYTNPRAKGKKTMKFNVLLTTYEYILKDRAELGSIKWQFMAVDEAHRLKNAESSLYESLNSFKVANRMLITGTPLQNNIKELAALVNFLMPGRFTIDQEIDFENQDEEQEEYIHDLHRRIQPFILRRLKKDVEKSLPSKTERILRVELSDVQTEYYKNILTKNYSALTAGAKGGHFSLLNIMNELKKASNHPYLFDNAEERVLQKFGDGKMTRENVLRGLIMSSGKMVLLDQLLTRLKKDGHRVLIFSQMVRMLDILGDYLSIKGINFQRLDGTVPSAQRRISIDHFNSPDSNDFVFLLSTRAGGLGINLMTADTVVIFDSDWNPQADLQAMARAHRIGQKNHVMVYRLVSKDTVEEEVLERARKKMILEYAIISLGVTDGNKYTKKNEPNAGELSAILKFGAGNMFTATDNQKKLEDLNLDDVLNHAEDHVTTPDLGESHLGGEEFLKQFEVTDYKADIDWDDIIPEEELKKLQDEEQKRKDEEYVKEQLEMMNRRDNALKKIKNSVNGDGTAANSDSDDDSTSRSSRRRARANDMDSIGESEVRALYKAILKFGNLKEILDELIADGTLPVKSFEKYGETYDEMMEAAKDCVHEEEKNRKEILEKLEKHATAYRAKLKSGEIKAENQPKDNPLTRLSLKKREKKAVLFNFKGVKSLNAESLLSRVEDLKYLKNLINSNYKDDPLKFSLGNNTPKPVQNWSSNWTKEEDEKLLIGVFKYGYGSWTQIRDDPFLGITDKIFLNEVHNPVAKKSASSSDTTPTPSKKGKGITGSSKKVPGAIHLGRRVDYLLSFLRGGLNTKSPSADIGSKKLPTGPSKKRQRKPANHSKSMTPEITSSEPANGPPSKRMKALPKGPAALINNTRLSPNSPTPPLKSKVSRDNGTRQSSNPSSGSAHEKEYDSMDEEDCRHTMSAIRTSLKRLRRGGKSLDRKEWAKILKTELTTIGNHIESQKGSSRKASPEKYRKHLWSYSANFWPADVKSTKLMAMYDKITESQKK
# Sequence of Sialic acid-binding Ig-like lectin 9 (Homo sapiens) (Q9Y336 whole entry): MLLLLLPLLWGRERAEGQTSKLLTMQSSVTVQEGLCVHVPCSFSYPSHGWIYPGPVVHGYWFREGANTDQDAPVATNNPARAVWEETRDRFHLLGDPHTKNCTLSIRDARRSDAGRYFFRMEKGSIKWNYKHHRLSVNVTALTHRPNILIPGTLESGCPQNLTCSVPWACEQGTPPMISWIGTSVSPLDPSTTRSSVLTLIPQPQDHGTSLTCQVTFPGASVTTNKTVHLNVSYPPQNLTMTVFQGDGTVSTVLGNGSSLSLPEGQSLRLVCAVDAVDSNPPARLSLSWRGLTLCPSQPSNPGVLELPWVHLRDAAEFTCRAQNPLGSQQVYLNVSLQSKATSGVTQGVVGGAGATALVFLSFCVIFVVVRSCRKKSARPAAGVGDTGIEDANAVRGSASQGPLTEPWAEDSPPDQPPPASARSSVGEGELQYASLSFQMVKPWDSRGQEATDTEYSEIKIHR
# Sequence of Protein translocase subunit SecA (Escherichia coli (strain K12)) (P10408 whole entry): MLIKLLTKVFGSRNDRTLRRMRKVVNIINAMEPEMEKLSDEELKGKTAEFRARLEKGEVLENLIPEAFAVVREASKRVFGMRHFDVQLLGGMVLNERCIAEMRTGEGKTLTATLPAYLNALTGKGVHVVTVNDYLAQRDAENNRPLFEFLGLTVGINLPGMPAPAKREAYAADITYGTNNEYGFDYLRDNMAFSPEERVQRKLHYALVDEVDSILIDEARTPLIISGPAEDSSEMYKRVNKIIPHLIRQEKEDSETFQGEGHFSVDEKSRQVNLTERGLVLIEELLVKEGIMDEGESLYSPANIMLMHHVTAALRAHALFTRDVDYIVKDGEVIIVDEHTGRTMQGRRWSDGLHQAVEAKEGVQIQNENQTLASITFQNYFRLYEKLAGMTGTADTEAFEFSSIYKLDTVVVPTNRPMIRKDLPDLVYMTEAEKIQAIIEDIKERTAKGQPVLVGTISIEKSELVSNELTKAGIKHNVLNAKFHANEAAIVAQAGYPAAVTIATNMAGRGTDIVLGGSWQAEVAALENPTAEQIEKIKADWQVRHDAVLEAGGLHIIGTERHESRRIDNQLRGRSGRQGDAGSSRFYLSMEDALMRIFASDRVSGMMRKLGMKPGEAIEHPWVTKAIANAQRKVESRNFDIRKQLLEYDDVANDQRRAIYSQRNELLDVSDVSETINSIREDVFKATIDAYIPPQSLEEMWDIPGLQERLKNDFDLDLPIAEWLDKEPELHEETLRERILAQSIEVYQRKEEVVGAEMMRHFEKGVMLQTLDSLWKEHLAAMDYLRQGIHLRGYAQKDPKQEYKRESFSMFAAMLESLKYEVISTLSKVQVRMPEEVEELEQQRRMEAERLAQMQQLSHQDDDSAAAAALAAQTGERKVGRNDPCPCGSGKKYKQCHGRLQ
Compound,Percent Effect [1] [%],Percent Effect [2] [%],Percent Effect [3] [%],Percent Effect [4] [%],Percent Effect (Trypanosoma cruzi) [%],Percent Effect [5] [%],Percent Effect [6] [%],Percent Effect (Homo sapiens) [%],Percent Effect [7] [%],Percent Effect [8] [%],Percent Effect [9] [%]
O=C(NC1CC(=O)N(Cc2cccc(F)c2)C1)c1ccncc1 (stereo unspecified),-2.44,-8.11,4.25,-3.94,-1.93,-0.476,10.7,1.72,1.59,4.88,0.971
CCn1cnnc1CNC(=O)CCC(=O)c1ccc2c(c1)OCCO2,-8.9,16.2,-8.33,6.97,6.7,-10,15.3,11.5,10.3,23.5,-8.22
CCC(=O)N1CCC2(CC1)COc1ccccc1S(=O)(=O)N(C)C2,-4.24,16.2,-6.69,20.9,1.27,2.23,9.7,7.17,7.53,18.5,-11.2
CCN1CC2(CC1=O)CN(Cc1cccs1)CCN(C(=O)C(C)C)C2 (stereo unspecified),-5.19,-5.41,2.9,-2.56,-2.73,-3.33,7.35,-3.43,4.95,11,4.59
O=C(Cc1ccc2c(c1)OCCO2)NCCc1nnc2n1CCC2,-2.17,24.3,22.3,-3.07,3.87,-7.62,10.8,2.82,4.43,18.5,-9.97
CC(=O)c1cccc(OCC(=O)NS(=O)(=O)c2ccc(C)s2)c1,-6.93,12.7,-2.86,9.9,4.63,-4.56,3.85,-8.7,3.45,13.9,-6.95
CCc1nc(N)sc1C(=O)N1CCCC(CCc2ccccc2C)C1 (stereo unspecified),-4.6,5.41,-6.81,34.1,4.59,-0.744,10.6,34.9,9.68,18.5,-1.19
CCn1ccnc1CN1CCCN(C(=O)Cn2nc(C)cc2C)CC1,-2.55,0,9.91,-9.39,1.08,-0.21,3.31,-12.9,-1.91,0,-14.3
Cc1cc(N2CCN(Cc3nccn3C)CC2)cc(C)n1,-3.69,1.39,-5.16,-5.41,-5.93,-0.883,12.1,-10.6,0,-2.56,-1.23
Fc1cccc(-c2nc(CN3CCOC(Cn4cncn4)C3)co2)c1 (stereo unspecified),-1.25,0,1.03,1.46,8.97,-1.14,4.67,-3.37,0.493,3.8,-3.88
O=C(c1cccc2c1OCO2)N1CCCC1c1noc(C2CC2)n1 (stereo unspecified),-5.41,5.06,-1.36,-1.04,10.5,-3.42,-2.38,5,4.43,11.4,-6.85
